These results are taken from the supplement of paper PMC11732987, “Enantioselective OTUD7B fragment discovery through chemoproteomics screening and high-throughput optimisation” (Communications Chemistry, 2025).

A number with no mark means an inactive call.

Test in all cases: log2 ratio of Biotin-Ahx-Ub-VS probe labelling (fragment/DMSO); higher = less target engagement (more negative = stronger competition), active = hit call of the paper (q ≤ 0.05, log2 ratio ≤ -1)
Details in all cases: compound concentration: 200 uM; treatment time: 3 h

In one assay the target is T1, USP19 (UniProt O94966).
T1 sequence (whole entry): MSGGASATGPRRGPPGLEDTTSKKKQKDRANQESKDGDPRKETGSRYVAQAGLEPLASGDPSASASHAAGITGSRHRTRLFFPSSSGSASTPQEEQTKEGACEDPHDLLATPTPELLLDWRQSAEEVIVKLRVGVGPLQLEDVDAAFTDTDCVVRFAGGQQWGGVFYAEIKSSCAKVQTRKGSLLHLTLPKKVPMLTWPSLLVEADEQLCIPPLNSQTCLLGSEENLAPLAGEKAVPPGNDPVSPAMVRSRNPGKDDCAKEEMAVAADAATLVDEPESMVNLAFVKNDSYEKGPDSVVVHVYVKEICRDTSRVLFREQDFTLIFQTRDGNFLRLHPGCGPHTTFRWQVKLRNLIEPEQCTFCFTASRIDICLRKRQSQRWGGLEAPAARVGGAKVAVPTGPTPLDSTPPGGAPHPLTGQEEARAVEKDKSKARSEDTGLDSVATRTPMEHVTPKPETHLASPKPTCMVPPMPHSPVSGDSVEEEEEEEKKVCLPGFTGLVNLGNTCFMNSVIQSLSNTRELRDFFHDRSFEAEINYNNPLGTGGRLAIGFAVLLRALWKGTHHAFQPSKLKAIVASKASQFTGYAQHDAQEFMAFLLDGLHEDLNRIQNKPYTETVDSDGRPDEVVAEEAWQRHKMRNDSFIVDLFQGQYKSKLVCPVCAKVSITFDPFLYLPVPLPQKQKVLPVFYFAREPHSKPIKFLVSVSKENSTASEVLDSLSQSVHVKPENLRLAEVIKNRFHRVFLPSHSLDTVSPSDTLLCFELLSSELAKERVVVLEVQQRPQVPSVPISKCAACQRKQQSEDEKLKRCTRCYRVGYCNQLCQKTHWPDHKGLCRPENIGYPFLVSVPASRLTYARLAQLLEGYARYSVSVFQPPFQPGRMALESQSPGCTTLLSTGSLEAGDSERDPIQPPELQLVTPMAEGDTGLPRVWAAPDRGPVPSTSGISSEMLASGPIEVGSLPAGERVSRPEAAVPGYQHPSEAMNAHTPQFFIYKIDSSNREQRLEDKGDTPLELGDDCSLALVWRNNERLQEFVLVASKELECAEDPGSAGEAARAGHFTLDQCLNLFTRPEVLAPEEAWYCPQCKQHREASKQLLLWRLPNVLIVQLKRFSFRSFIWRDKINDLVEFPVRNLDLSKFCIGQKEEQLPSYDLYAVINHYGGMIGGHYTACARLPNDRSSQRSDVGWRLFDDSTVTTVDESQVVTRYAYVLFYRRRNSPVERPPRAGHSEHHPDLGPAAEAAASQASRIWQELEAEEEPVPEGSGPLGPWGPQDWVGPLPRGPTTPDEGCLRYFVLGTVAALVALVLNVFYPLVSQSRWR
In a few lines:
(§1)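 Each value is an average log2 ratio of fragment to vehicle, tested by unpaired t-test. The underlying Spectronaut label-free quantities were global-median-normalised, and only proteins with ≥2 unique peptides were included. Triplicate HEK293T lysate samples (495 µg) were exposed to fragment at 200 µM or vehicle for 3 h, then to Biotin-Ahx-Ub-VS at 0.5 µM final for 1 h, before NeutrAvidin enrichment of labelled DUBs, LysC and trypsin digestion, and diaPASEF LC-MS/MS.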

The target in a further assay is USP24 (UniProt Q9UPU5). In outline: as §1
USP24, sequence (Q9UPU5 whole entry): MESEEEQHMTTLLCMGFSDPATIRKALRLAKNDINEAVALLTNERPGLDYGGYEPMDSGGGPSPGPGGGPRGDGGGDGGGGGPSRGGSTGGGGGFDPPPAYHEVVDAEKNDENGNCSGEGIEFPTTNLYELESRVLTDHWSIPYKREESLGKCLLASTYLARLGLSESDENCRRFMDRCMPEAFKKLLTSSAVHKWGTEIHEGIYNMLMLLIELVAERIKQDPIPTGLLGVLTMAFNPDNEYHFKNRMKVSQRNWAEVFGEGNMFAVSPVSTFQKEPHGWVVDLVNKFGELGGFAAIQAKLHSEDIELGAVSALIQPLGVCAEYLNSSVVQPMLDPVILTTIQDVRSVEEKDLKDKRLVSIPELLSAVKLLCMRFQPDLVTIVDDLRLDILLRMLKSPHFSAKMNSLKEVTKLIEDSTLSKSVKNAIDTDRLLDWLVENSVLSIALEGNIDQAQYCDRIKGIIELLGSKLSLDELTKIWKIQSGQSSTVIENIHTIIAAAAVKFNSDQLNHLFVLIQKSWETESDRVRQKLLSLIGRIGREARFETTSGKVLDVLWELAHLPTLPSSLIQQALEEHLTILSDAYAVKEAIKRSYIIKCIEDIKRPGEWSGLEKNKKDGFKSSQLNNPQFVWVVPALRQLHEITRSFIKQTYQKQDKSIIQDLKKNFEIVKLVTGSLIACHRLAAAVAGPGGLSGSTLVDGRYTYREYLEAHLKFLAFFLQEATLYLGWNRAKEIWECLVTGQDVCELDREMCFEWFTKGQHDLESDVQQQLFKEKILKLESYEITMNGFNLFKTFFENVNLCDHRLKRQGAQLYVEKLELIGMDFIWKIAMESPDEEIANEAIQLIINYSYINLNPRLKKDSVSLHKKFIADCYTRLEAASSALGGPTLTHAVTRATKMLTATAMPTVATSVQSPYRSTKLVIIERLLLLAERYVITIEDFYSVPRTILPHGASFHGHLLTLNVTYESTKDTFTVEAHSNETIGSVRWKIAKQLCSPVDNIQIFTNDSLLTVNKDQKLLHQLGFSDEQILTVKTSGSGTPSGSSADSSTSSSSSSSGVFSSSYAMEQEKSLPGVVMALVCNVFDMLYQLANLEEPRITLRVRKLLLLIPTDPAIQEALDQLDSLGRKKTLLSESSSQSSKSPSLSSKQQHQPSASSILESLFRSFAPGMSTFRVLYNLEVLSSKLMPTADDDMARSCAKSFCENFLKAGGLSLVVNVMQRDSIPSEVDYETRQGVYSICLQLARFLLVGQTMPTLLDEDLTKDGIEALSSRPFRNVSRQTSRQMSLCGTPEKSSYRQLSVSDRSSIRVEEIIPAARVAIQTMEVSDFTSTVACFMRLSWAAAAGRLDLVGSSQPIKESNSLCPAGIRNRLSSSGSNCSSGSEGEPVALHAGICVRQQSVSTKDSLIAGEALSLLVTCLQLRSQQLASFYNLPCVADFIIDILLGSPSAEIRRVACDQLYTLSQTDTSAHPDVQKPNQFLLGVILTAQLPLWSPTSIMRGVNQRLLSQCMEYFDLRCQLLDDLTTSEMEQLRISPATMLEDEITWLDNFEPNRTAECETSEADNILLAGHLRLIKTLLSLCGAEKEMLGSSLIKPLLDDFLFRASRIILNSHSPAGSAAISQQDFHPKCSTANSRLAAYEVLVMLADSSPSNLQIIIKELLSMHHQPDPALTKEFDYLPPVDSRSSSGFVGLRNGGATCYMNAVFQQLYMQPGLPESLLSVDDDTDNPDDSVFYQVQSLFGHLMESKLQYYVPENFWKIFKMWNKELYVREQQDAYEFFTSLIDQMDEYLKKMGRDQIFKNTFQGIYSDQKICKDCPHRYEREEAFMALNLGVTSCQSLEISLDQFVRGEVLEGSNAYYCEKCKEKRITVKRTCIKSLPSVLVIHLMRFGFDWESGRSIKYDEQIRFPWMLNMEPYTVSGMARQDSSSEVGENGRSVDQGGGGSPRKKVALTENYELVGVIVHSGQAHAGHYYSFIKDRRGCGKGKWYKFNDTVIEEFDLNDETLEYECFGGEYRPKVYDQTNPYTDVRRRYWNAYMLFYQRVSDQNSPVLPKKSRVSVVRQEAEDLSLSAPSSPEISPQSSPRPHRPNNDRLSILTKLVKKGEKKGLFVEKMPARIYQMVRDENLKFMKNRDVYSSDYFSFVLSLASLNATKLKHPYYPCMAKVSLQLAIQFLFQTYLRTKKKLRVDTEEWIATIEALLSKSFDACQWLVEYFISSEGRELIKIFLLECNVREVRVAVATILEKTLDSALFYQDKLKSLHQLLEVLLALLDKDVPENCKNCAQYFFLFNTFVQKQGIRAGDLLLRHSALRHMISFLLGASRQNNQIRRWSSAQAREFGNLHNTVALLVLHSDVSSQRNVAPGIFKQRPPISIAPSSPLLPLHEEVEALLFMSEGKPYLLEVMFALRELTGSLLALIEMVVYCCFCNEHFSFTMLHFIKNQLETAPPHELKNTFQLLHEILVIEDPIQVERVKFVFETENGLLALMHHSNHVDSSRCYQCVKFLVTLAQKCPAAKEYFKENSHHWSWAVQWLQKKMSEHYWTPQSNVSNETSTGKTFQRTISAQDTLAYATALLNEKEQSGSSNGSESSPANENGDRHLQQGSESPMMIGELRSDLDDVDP
For the next assay, the target named is T2, USP25 (UniProt Q9UHP3).
T2 sequence (whole entry): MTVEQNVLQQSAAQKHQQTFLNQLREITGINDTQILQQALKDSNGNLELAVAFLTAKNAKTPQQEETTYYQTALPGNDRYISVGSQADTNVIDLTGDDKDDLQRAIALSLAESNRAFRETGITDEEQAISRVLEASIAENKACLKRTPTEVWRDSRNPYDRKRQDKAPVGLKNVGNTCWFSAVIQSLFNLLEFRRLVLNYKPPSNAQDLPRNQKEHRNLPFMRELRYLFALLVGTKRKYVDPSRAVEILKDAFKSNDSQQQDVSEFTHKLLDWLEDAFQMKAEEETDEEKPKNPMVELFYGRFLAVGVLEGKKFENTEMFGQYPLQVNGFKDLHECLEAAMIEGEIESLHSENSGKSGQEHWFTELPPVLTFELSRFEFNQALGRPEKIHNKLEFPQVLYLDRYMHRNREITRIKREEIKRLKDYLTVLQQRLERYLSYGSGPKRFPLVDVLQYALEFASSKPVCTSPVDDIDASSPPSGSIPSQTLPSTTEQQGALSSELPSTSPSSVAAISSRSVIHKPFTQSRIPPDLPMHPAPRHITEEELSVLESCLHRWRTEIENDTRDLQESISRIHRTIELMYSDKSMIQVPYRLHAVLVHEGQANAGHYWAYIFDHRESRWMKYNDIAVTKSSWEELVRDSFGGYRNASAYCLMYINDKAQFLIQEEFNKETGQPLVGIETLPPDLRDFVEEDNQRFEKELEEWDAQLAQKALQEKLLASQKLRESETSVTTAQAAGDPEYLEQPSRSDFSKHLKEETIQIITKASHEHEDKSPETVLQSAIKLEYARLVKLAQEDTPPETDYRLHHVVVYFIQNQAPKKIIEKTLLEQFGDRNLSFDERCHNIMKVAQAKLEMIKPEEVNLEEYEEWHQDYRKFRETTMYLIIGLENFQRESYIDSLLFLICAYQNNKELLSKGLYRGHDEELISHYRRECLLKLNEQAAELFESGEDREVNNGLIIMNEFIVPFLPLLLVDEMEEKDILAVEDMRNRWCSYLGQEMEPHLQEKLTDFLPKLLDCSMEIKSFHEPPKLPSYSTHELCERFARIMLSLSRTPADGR
In a few lines:
as §1

The target of a further assay is T3, USP28 (UniProt Q96RU2).
T3 sequence (whole entry): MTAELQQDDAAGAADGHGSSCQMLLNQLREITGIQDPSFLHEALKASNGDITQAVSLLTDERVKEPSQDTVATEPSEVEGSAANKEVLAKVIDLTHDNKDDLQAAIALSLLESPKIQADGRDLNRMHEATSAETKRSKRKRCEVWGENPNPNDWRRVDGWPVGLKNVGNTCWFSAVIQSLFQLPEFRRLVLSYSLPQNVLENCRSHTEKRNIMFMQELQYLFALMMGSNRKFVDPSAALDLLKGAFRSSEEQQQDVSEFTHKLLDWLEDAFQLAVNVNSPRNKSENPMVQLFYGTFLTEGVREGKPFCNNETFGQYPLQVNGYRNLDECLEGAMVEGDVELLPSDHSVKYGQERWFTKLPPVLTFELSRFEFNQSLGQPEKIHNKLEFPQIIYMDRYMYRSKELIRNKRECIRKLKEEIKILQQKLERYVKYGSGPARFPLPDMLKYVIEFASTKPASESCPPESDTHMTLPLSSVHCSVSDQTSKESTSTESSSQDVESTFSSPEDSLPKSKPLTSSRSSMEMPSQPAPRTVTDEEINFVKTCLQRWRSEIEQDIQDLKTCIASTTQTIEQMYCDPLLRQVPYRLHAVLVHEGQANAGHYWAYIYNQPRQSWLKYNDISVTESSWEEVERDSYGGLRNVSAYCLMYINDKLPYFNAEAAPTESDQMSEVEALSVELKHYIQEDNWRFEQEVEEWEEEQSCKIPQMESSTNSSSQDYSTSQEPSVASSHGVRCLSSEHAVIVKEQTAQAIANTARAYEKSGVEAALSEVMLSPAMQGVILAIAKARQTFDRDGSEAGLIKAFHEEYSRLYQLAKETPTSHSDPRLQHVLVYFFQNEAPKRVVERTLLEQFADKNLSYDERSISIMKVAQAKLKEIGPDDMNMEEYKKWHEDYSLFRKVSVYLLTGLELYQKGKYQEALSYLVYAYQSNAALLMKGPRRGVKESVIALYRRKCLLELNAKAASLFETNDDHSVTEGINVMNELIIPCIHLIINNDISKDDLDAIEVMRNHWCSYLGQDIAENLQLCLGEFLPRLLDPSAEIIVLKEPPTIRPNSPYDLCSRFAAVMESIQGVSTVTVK
In outline:
as §1

For `Cn1cc(CN(Cc2ccc(Cl)cc2)C(=O)CCl)cn1`, the “log2 ratio of Biotin-Ahx-Ub-VS probe labelling” value with USP19 is -0.653; with USP24, -1.49 (active); with USP25, -0.161; with USP28, -0.648.
